Compound activity as filed in PubChem.
VHR inh abs: blocks human VHR1 dual specificity phosphatase | recombinant VHR phosphatase, pNPP absorbance | inhibition, % at 13.3 µM | hit rate 0.52% among 290,000; in the data active = inhibition above about 50%
CCHF vOTU inh-1: blocks the CCHF virus ovarian tumor domain protease | hit rate 0.55% among 370,000 | CCHFV vOTU protease, Pep-AMC fluorescence | AID 651958 | inhibition, % at 11.5 µM; note: 0% = vehicle wells with enzyme and 100% = no enzyme wells
Vc quorum ag: inducers of Vibrio cholerae quorum light production without autoinducers. V. cholerae BH1578 lux reporter, luminescence, 6 h. activation, % at 18.7 µM. hit rate 0.16% among 350,000. AID 588436; in the data active = activation mostly above about 9.7%, no sharp cut-off
TcdB GH inh: TcdB glycohydrolase inhibition. AID 652162. inhibition, % at 9.99 µM. hit rate 0.24% among 350,000. TcdB glycohydrolase enzymatic assay, plate reader; in the data active = inhibition above about 10%
SSB-PriA inh: blocks PriA binding to SSB C-terminal tail; AlphaScreen SSBct-PriA binding, biotinylated peptide; hit rate 0.6% among 430,000; inhibition, % at 33 µM; in the data active = inhibition mostly above about 37%, no sharp cut-off; inactive = mostly below about 20%;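 note: plate controls were negative control peptide for no effect and reference peptide for full effect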
PrPC TRFRET: inhibitors of human cell surface prion protein PrPC; P04156; TR-FRET read-out; inhibition, % at 13.8 µM; hit rate 0.43% among 370,000; AID 720596; in the data active = inhibition above about 24%; note: 0% = median of the test wells and 100% = reference compound wells
CCHF vOTU inh-2: CCHFV vOTU protease inhibition, confirmation. shares compounds with CCHF vOTU inh-1. Recombinant CCHFV vOTU, Pep-AMC fluorescence. inhibition, % at 11.5 µM. hit rate 17% among 1,900. AID 686976
Starred values were filed as active, the others as inactive; i = inactive; . = not tested or not shown. Hits are enriched below; roughly 1.5% of the tested compounds scored in any of these assays. Cut-off read from the data, not from the text of the source, unless noted: active = inhibition above about 30%; inactive = the rest.

SMILES	VHR inh abs	CCHF vOTU inh-1	Vc quorum ag	TcdB GH inh	SSB-PriA inh	PrPC TRFRET	CCHF vOTU inh-2
CCNC(=O)N1CCO[C@@H](Cc2ccccc2)C1	.	.	.	.	-5	.	.
Fc1cccc(Cc2c(-c3ccco3)nc3c(Cl)cc(C(F)(F)F)cn23)c1	.	31*	.	1	.	5	-4
CN1CCS/C1=C/C=C1\SC(=S)N(CC(=O)O)C1=O	30	35*	i	0	4	-54	10
CC(=O)c1cccc(N(CC(=O)NC2CCCC2)C(=O)CNC(=O)c2cccs2)c1	26	36*	0	2	2	5	-18
COc1cc2c(cc1OC)[C@@H](NC(=O)CCC1CCCCC1)[C@H](O)C2	.	-4	i	0	-3	-3	.
O=C1/C(=N\S(=O)(=O)c2cccs2)C([n+]2ccccc2)=C([O-])c2ccccc21	23	49*	-4	1	.	-35	89*
CCCN(C(=O)c1cn(CCC)c2ccccc12)c1ccc(Oc2cccnc2)cc1	.	38*	.	-7	.	19	3
CCCCCn1c(NC(=O)c2ccco2)c(S(=O)(=O)c2ccc(C)cc2)c2nc3ccccc3nc21	17	71*	-5	.	5	-1	-63
COc1ccccc1N(C(C)=O)C1=C(Cl)C(=O)c2ccccc2C1=O	.	91*	i	-1	.	6	83*
Cc1ccc(S(=O)(=O)Nc2nc3ccccc3nc2NCCC2=CCCCC2)c(C)c1	.	.	.	.	-34	.	.
CC1(C(=O)Nc2cccc(OC(F)(F)F)c2)Cc2c(-c3ccc4c(c3)OCO4)ccnc2O1 (centres undefined)	.	31*	-1	2	.	4	-11
CC(C)S(=O)(=O)c1ccc(CC(=O)N2CCC(CSc3nccn3C)CC2)cc1	.	.	.	.	-18	.	.
COC(=O)[C@]12C[C@H](CC(=O)NCc3cccc(C(F)(F)F)c3)C(=O)N(Cc3ccco3)C1=C[C@H](C(C)C)O[C@@H]2C1CC1	.	31*	.	.	.	4	0
COc1ccc(NC(=O)COc2cc(C)cc(C)c2)cc1S(=O)(=O)N1CCCCC1	.	30*	-1	3	0	9	-16
CC(C)N(C(=O)Nc1ccc2nsnc2c1)C(C)C	36	98*	.	-2	15	-6	67*
CCCC(=O)NC1=C(Cl)C(=O)c2ccccc2C1=O	.	93*	i	-2	6	10	83*
O=C(c1ccccc1Br)N1CCC(S(=O)(=O)c2ccccc2)C1 (centres undefined)	.	.	.	.	-15	.	.
Cc1nonc1N	.	.	.	.	-11	.	.
COc1ccc(S(=O)(=O)Nc2cc(SCC(=O)O)c(O)c3ccccc23)cc1	6	102*	i	0	-30	2	39*
CCN1C(=O)[C@H]2[C@@H](c3ccc(OC)cc3)N[C@]3(CCCN(Cc4cccn4C)C3=O)[C@H]2C1=O	.	30*	0	0	.	3	-2
CCN(CC)S(=O)(=O)c1ccc(N2CCOCC2)c(NS(=O)(=O)c2ccc(C(C)C)cc2)c1	2	8	-2	0	-11	5	.
Cc1cc(NC(=O)Cc2cccs2)n(-c2nc3c(F)cccc3s2)n1	.	.	.	.	-14	.	.
O=C(CNC(=O)OCc1ccccc1)NCc1ccccc1-c1ccsc1	.	.	.	.	-4	.	.
COc1ccccc1/C=C1/C(=O)N(c2ccccc2)N=C1C	-7	71*	0	0	-7	-2	-10
Cc1cc(-c2nnc(SCC(=O)Nc3ccccn3)o2)no1	-5	0	i	1	-8	-1	.
COc1ccc(Br)c(C(=O)NCC2CCN(c3nccnc3C#N)CC2)c1	.	.	.	.	-10	.	.
COC(=O)[C@]12C[C@H](CC(=O)NCc3cccc(C(F)(F)F)c3)C(=O)N(Cc3ccc(Cl)cc3Cl)C1=C[C@H](C(C)(C)C)O[C@@H]2C	.	32*	.	.	.	-12	15
CCc1nnc(-c2ccc(NC(=O)C3CCCCC3)cc2)o1	.	.	.	.	-23	.	.
O=C(C1CC1)N1CCC(c2cccs2)CC1	.	.	.	.	-14	.	.
